Hits are enriched below; roughly 10% of the tested compounds scored in any of these assays.
G9a inh – qHTS Assay for Inhibitors of Histone Lysine Methyltransferase G9a; Histone-lysine N-methyltransferase EHMT2 (Homo sapiens), Q96KQ7; G9a H3K9 monomethylation, AlphaScreen, 2 h; Potency, µM (titrated, usually from 102 µM), inactives show at the top dose activity, negative = inhibition, hits mostly inhibitors; 8.8% of 350,000 active; note: % is set by controls: 0 for no effect and ±100 for the full control effect; nearly all actives have a fitted effect of over 75% in size
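Enzyme 20 nM + cpd, 15 min RT; add b-H3K9 pep 500 nM / SAM 20 uM; 2 h RT; anti-H3K9me1 Ab 0.5 ug/mL + SA donor / anti-rabbit acceptor beads 20 ug/mL each, 10 min; AlphaScreen read.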
HP1b binding inh – HTS for Inhibitors of HP1-beta Chromodomain Interactions with Methylated Histone Tails. AlphaScreen HP1-beta / biotin-H3K9me3 peptide binding. Potency, µM (series often up to 114 µM), for inactives: at the highest dose activity change, negative = inhibition, actives largely listed as inhibitors. 0.56% of 390,000 active. AID 540317, 2011; note: nearly all actives have a fitted effect of over 70% in size
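HP1-beta protein (50 nM final) preincubated 30 min at room temperature with biotinylated H3(1-18)K9me3 peptide (50 nM) in PBS pH 7.4, 0.01% Tween-20, then compound added for 30 min. AlphaScreen streptavidin donor/nickel chelate acceptor beads (10 ug/mL final), 30 min dark, luminescence read.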
JMJD2A Tudor inh – qHTS Assay for Inhibitors of JMJD2A-Tudor Domain; Lysine-specific demethylase 4A (Homo sapiens), O75164; AlphaScreen JMJD2A-Tudor / H3K4me3 peptide binding; Potency, µM (top dose mostly 114 µM), inactives show top-dose activity change, negative = inhibition, hits mostly inhibitors; 4.4% of 390,000 active; AID 504339, 2011; note: % is set by controls: 0 for no effect and ±100 for the full control effect; nearly all actives have a fitted effect of over 50% in size
GLS inh – qHTS for Inhibitors of Glutaminase (GLS); AID 624170, 2012; Potency, µM (highest dose often 45.5 µM), without a hit: at the top dose activity change, negative = inhibition, hits mostly inhibitors; 0.21% of 410,000 active; GLS enzymatic activity, qHTS titration; note: % is set by controls: 0 for no effect and ±100 for the full control effect
Target sequence (O94925 whole entry, looked up): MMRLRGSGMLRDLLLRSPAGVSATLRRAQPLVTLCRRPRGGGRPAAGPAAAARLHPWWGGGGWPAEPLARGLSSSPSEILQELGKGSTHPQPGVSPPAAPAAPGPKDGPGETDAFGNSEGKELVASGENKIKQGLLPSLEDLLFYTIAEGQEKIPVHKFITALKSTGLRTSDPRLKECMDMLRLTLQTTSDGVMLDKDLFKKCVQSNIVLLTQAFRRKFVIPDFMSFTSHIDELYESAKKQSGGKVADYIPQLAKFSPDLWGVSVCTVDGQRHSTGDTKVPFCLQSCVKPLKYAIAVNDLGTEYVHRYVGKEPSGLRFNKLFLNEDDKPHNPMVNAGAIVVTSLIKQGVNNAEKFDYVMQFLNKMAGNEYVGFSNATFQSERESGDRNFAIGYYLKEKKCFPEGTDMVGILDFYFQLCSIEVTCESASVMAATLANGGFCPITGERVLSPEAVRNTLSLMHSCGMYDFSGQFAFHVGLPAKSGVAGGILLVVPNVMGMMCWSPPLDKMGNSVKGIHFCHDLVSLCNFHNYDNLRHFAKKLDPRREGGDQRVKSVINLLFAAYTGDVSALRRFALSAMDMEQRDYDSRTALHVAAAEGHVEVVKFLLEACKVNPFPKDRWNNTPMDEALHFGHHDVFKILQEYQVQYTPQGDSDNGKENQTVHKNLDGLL
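Two-point fluorescence kinetic (t0, 30 min RT) for hKGA; glutamate detected via glutamate oxidase–HRP–Amplex Red. Substrate: 1 mM L-glutamine solution; buffer 45 mM KH2PO4, pH 8.2.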
BAZ2B inh – qHTS Assay for Inhibitors of BAZ2B; 4.4% of 360,000 active; AlphaScreen BAZ2B-H3K14Ac peptide displacement; AID 504333, 2011; Bromodomain adjacent to zinc finger domain protein 2B (Homo sapiens), Q9UIF8; Potency, µM (doses to about 114 µM), for inactives: at the top dose activity change, negative = inhibition, actives largely listed as inhibitors; note: % is set by controls: 0 for no effect and ±100 for the full control effect; nearly all actives have a fitted effect of over 60% in size
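Complex of BAZ2B and biotin-H3K14Ac (50 nM apiece) forms over 30 min at RT, then faces library compounds up to 110 uM for another 30 min; AlphaScreen beads added, 20 min dark incubation, luminescence read.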
Starred values were filed as active, the others as inactive; ! = not active in a repeat; [ ] = another dose, or the depositor's remark. Calls come from the whole dose curve; as a rule, active = well fitted curve in the direction sought with a large enough effect; inconclusive = small, poorly fitted or top-dose-only effect, or another doubt; inactive = no such curve, though single readings can be large; an effect the other way counts as inactive or inconclusive. Potency is the fitted concentration of half-maximal effect.

COc1ccccc1C1=NOC(CN2C(=O)c3ccccc3S2(=O)=O)C1 (configuration not stated) was read as G9a inh -4%, HP1b binding inh 38%, JMJD2A Tudor inh -6%, GLS inh -1% and BAZ2B inh -2%.
`CCOC(=O)C1CCN(C(=O)CC(NS(=O)(=O)c2ccc(OC)cc2)C(C)C)CC1` (configuration not stated) gave G9a inh -22%[59 µM], HP1b binding inh -8%, JMJD2A Tudor inh 16µM*, GLS inh inconclusive and BAZ2B inh 13%.
For O=C(NCCCCCCOC1=NS(=O)(=O)c2ccccc21)C(=O)Nc1ccccc1 the results were G9a inh -39%, HP1b binding inh 0%, JMJD2A Tudor inh -24% and GLS inh -7%.
`COC(=O)c1ccc(NC(=O)c2c(C(=O)Nc3ccccc3)sc3nc(C)cc(=O)n23)cc1` gave G9a inh -51%, HP1b binding inh 47%, JMJD2A Tudor inh -9%, GLS inh 5% and BAZ2B inh -14%.
For COc1cccc(CNCc2cccc(OC)c2O)c1O the results were HP1b binding inh 9%, JMJD2A Tudor inh -15% and GLS inh 56%.
CCc1ccc(N=c2c([N+](=O)[O-])nn(-c3ccc4c(c3)OCCO4)n2O)cc1 was read as G9a inh 18µM*, HP1b binding inh inconclusive, JMJD2A Tudor inh 32µM*, GLS inh 6% and BAZ2B inh 25µM*.
Screening CCN(C(=O)CSc1nnc(NCCOC)s1)c1c(N)n(Cc2ccccc2)c(=O)[nH]c1=O returned HP1b binding inh 45%, JMJD2A Tudor inh -10% and GLS inh 23%.
CC(=NNC(=S)Nc1cccc(C)c1)c1ccccn1 was read as HP1b binding inh inconclusive, JMJD2A Tudor inh 50µM* and GLS inh 23%.
Screening N#Cc1c(SCc2ccccc2)sc(C(=O)c2ccccc2)c1N returned G9a inh 11µM*, HP1b binding inh 32%, JMJD2A Tudor inh -4%, GLS inh 0% and BAZ2B inh -1%.
Screening NC(=S)NN=C(c1ccccc1)c1ccccc1 returned G9a inh 40µM*, HP1b binding inh -1%, JMJD2A Tudor inh inconclusive, GLS inh 14% and BAZ2B inh -32%.
Cc1ccc(C2/C(=C(/O)c3cnn(-c4ccccc4)c3C)C(=O)C(=O)N2CCCN2CCOCC2)o1 (configuration not stated) was read as G9a inh 10%[12.7 µM] and BAZ2B inh 79µM*.
Screening Cc1ccc(-n2nnc3c(=O)n(Cc4cccc(C)c4)cnc32)cc1 returned G9a inh -18%, HP1b binding inh 20%, JMJD2A Tudor inh -19%, GLS inh 2% and BAZ2B inh -4%.
For COc1cccc(-n2c(CN3CCN(c4cccc(C)c4)C(C)C3)nc3ccc([N+](=O)[O-])cc3c2=O)c1 (configuration not stated) the results were G9a inh 9%[59 µM], HP1b binding inh -13%, JMJD2A Tudor inh inconclusive, GLS inh 8% and BAZ2B inh -38%.
`C=CCc1cc(Cl)ccc1OCCOCCNC(C)CC` (configuration not stated) gave G9a inh 10µM*, HP1b binding inh inconclusive, JMJD2A Tudor inh 1.4µM*, GLS inh 7% and BAZ2B inh 50µM*.
`N#C/C(=C\c1ccc(-c2cccc([N+](=O)[O-])c2)o1)C(=O)N1CCOCC1` gave G9a inh -1%, HP1b binding inh -2%, JMJD2A Tudor inh inconclusive, GLS inh -2% and BAZ2B inh -11%.
For S=c1[nH]nc(-c2ccncc2)n1/N=C/c1cn(-c2ccccc2)nc1-c1ccc(Cl)cc1 the results were G9a inh -12%, HP1b binding inh 12%, JMJD2A Tudor inh -35%, GLS inh -12% and BAZ2B inh -4%.
CC12CCC(C(=O)NCc3cccnc3)(OC1=O)C2(C)C (configuration not stated) was read as G9a inh -3%[59 µM], HP1b binding inh 8%, JMJD2A Tudor inh -10%, GLS inh -1% and BAZ2B inh 0%.
COc1ccc(NC(=S)N2CCN(S(=O)(=O)c3ccc(OC)cc3)CC2)cc1 was read as HP1b binding inh 10%, JMJD2A Tudor inh 89µM*, GLS inh 2% and BAZ2B inh inconclusive.
`COc1cccc(-c2ccc(NC(=O)C3CCCN(Cc4cnn(C)c4)C3)cc2)c1` (configuration not stated) gave G9a inh 31%[59 µM], HP1b binding inh 24%, JMJD2A Tudor inh -11%, GLS inh -7% and BAZ2B inh inconclusive.
`Cc1n[nH]c(=S)n1/N=C/c1ccccc1OCc1ccc(Cl)cc1` gave G9a inh inconclusive, HP1b binding inh 20%, JMJD2A Tudor inh 50µM*, GLS inh -1% and BAZ2B inh 8%.
For CC(/C=N/N1C(=O)CSC1=S)=C\c1ccccc1 the results were G9a inh inconclusive, HP1b binding inh -2%, JMJD2A Tudor inh -33%, GLS inh inconclusive and BAZ2B inh inconclusive.
Cc1ccc(CNC(=O)CC2Oc3ccc(Cl)cc3NC2=O)cc1 (configuration not stated) was read as G9a inh -28%[59 µM], HP1b binding inh 2%, JMJD2A Tudor inh -20%, GLS inh -8% and BAZ2B inh -5%.
Cc1cccc(C)c1-n1c(SCC(=O)N2CC(=O)Nc3ccccc32)nc2ccccc2c1=O was read as G9a inh -1%[59 µM], HP1b binding inh 20%, JMJD2A Tudor inh -24%, GLS inh 23% and BAZ2B inh -28%.
`Cc1cc(/C=N/N2CCN(C)CC2)c(C)n1-c1ccc(Cl)cc1` gave G9a inh 45µM*, HP1b binding inh inconclusive, JMJD2A Tudor inh 50µM*, GLS inh -6% and BAZ2B inh inconclusive.
COCCN(CCOC)S(=O)(=O)c1ccc(C(=O)Nc2sc3c(c2C(=O)OC)CCN(C)C3)cc1 was read as G9a inh inconclusive, HP1b binding inh 33%, JMJD2A Tudor inh -26%, GLS inh 3% and BAZ2B inh -35%.
For COc1cccc(OC)c1OC(=O)C1CC(=O)N(c2ccc3c(c2)OCCO3)C1 (configuration not stated) the results were HP1b binding inh -35%, JMJD2A Tudor inh 56µM* and GLS inh -24%.

Bioassay records (PubChem)
